Data from PubChem BioAssay.
The source made the active and inactive calls.

Assays:
[1] = tested on: Plasmodium falciparum Sir2 (PF13_0152, Sir2A); test: Plasmodium falciparum Sir2A binding compounds – biochemical, small-molecule microarray, 635 nm fluorescence, primary screen (AID 1098); conditions: fluorescence 635 nm, higher = more signal;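 also: score merges spot fluorescence intensity with its signal-to-noise ratio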
[2] = probe aDKK1 binding to arrayed compounds – biochemical, biotinylated probe, 635/667 nm fluorescence, primary screen (AID 1099); conditions: small-molecule microarray, higher = more signal;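 also: score merges 667nm spot fluorescence with signal to noise across triplicate slides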
[3] = probe aCHRDL2 binding to arrayed compounds – biochemical, biotinylated probe, 635/667 nm fluorescence, primary screen (AID 1100); conditions: small-molecule microarray, higher = more signal
[4] = change in splice reporter luminescence, either direction, cell-based, HEK293, spliceosome inhibition project, primary screen (AID 1101); conditions: HEK293 splicing luciferase reporter, 24 h, higher = more signal, called active from +8 up or from −8 down;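 also: HEK293 cells carrying a splicing-competent luciferase reporter gene; test concentration not given here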
[5] = target: Fibroblast growth factor 10 (Homo sapiens) (UniProt O15520); test: compounds binding fibroblast growth factor 10 – biochemical, small-molecule microarray, 635 nm fluorescence, primary screen (AID 1102); conditions: FGF10 binding, fluorescence 635 nm, higher = more signal
Sequence of Fibroblast growth factor 10 (Homo sapiens) (O15520 whole entry, looked up): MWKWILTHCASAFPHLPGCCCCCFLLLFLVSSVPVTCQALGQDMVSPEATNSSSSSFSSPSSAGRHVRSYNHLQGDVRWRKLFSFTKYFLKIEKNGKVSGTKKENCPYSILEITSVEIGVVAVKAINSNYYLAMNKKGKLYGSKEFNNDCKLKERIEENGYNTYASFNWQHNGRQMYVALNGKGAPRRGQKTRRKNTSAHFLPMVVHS

[6] = tested on: glycogen synthase kinase-3 (GSK3A per assay name; protocol says GSK3B); test: compounds binding glycogen synthase kinase-3 – biochemical, small-molecule microarray, 635 nm fluorescence, GSK3A, primary screen (AID 1103); conditions: fluorescence 635 nm, higher = more signal; also: the record names both GSK3A and GSK3B
[7] = target: Epidermal growth factor receptor (Homo sapiens) (UniProt P00533); test: compounds binding epidermal growth factor receptor – biochemical, small-molecule microarray, 635 nm fluorescence, primary screen (AID 1104); conditions: EGFR binding, higher = more signal;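 also: score merges 667 nm emission intensity with spot signal to noise over triplicate slides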
Sequence of Epidermal growth factor receptor (Homo sapiens) (P00533 whole entry, looked up): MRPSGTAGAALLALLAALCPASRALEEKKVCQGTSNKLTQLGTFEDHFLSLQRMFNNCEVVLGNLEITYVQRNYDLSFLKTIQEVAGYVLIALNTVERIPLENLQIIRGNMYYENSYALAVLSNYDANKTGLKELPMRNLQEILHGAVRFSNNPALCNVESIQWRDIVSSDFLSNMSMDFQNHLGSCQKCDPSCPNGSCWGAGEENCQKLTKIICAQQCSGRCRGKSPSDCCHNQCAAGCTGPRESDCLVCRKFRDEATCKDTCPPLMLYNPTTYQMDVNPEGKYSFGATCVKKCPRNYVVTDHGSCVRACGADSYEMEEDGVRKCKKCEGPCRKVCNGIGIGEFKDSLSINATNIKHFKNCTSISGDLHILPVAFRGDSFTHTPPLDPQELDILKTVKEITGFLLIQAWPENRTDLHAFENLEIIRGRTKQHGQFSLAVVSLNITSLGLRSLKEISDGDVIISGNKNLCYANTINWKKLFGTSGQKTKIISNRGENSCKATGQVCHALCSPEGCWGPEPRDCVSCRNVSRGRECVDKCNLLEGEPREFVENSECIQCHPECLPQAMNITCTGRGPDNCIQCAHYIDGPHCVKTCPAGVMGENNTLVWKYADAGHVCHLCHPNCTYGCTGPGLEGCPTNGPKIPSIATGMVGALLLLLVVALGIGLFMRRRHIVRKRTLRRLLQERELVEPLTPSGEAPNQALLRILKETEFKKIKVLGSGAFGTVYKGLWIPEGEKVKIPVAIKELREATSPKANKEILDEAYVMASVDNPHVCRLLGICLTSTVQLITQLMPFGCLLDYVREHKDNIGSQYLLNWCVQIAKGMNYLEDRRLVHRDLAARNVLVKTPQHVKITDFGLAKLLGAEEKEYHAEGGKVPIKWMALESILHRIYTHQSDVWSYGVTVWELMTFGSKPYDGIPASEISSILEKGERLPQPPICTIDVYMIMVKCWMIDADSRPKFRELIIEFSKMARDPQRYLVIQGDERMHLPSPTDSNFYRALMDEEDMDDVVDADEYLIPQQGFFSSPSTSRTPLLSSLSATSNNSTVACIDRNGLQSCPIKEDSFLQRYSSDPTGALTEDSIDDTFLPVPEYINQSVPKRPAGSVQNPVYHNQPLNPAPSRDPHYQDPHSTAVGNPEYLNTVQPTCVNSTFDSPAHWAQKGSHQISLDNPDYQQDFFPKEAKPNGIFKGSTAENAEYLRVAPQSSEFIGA

[8] = target: Follistatin-related protein 3 (Homo sapiens) (UniProt O95633); test: compounds binding follistatin-related protein 3 – biochemical, small-molecule microarray, 635 nm fluorescence, primary screen (AID 1105); conditions: FSTL3 binding, higher = more signal;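 also: score merges emission near 667 nm and signal to noise per printed spot across three slides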
Sequence of Follistatin-related protein 3 (Homo sapiens) (O95633 whole entry, looked up): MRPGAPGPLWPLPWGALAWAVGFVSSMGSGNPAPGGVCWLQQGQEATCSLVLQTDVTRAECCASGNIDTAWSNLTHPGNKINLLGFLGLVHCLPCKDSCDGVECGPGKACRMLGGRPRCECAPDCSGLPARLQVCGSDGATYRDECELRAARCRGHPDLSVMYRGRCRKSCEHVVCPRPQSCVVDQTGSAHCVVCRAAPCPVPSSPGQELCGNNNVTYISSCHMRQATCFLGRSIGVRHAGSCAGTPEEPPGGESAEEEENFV

[9] = target: Dickkopf-related protein 1 (Homo sapiens) (UniProt O94907); test: small molecules binding DKK1 protein – biochemical, small-molecule microarray, 635 nm fluorescence scan, primary screen (AID 1106); conditions: higher = more signal;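 also: score merges emission near 667 nm with signal to noise over three replicate slides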
Sequence of Dickkopf-related protein 1 (Homo sapiens) (O94907 whole entry, looked up): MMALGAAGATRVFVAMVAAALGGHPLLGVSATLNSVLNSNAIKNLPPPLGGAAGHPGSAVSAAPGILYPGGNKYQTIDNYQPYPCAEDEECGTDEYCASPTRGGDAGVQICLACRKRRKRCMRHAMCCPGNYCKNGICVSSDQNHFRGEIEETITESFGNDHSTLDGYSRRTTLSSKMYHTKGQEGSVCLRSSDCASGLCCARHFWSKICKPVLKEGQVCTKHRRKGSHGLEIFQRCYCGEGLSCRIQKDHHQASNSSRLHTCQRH

[10] = tested on: Inhibin beta A chain (activin A); test: small molecules binding activin A – biochemical, small-molecule microarray, 635 nm fluorescence scan, primary screen (AID 1107); conditions: INHBA, higher = more signal;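 also: mouse activin A protein probed at 4.33 µg/mL on printed slides; score merges bound-protein fluorescence near 667 nm with spot signal-to-noise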
[11] = tested on: Human papillomavirus type 1a protein E7 (residues 44-93); test: small molecules binding HPV E7 44-93 – biochemical, small-molecule microarray, residues 44-93, 635 nm fluorescence, primary screen (AID 1108); conditions: fluorescence 635 nm, higher = more signal;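 also: E7 fragment applied at 1 µg/mL in TBST for 1 h at 4 C; score combines spot fluorescence with its signal to noise ratio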
[12] = hepatitis C replication reporter changes, two-sided – Huh7 cells, luciferase reporter, HCV replication inhibitor project, primary screen (AID 1109); conditions: Huh7 HCV replicon luciferase reporter, 48 h; higher = more signal;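 also: huh7 hepatoma cells harbouring a luciferase neomycin HCV replicon reporter; luciferase luminescence as measure of HCV replicon replication; test concentration not given here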
[13] = target: Left-right determination factor 2 (Homo sapiens) (UniProt O00292); test: small molecules binding LEFTY2 protein – biochemical, small-molecule microarray, 635 nm fluorescence scan, primary screen (AID 1110); conditions: higher = more signal
Sequence of Left-right determination factor 2 (Homo sapiens) (O00292 whole entry, looked up): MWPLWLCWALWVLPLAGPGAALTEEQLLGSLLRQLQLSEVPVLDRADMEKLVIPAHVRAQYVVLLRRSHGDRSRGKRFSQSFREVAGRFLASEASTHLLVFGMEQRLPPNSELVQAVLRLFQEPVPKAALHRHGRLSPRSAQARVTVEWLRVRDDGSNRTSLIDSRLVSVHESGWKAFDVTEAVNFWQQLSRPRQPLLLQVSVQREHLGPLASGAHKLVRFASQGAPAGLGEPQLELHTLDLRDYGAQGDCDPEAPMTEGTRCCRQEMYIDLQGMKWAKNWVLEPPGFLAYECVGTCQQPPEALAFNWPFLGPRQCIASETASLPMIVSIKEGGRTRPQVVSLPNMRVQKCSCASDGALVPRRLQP

[14] = target: Calmodulin-1 (Homo sapiens) (UniProt P0DP23); test: small molecules binding calmodulin-1 with EGTA – biochemical, small-molecule microarray, Cy5-labelled CALM1, profiling panel (AID 1111); conditions: Cy5-CALM1 binding fluorescence, higher = more signal;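 also: labelled calmodulin applied in Tris saline Tween buffer holding calcium plus EGTA and DTT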
[15] = target: Calmodulin-1 (Homo sapiens) (UniProt P0DP23); test: small molecules binding Ca-loaded calmodulin-1 – biochemical, small-molecule microarray, Cy5-labelled CALM1, plus calcium, artefact control for SMM control-protein annotation, profiling panel (AID 1112); conditions: Cy5-CALM1 binding fluorescence, higher = more signal;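 also: score merges spot fluorescence with signal to noise from triplicate slides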
[16] = probe aWnt5a binding to arrayed compounds – biochemical, biotinylated probe, 635/667 nm fluorescence, primary screen (AID 1113); conditions: small-molecule microarray, higher = more signal;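 also: score merges 667 nm fluorescence intensity with signal-to-noise per printed feature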
[17] = probe aShh binding to arrayed compounds – biochemical, biotinylated probe, 635/667 nm fluorescence, primary screen (AID 1114); conditions: small-molecule microarray, higher = more signal;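 also: probe is biotin-labelled aShh protein from a stem cell growth factor screen; measures binding of labelled protein to compounds printed on the slide; score merges feature fluorescence at 667 nm with signal-to-noise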
[18] = probe aNog binding to arrayed compounds – biochemical, biotinylated probe, 635/667 nm fluorescence, primary screen (AID 1115); conditions: small-molecule microarray, higher = more signal;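 also: probe is biotinylated aNog protein used at 0.15 µg/mL for 1 h at 4 C; z-score combines 667 nm fluorescence of each spot with its signal to noise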
[19] = target: Torsin-1A-interacting protein 1 (Homo sapiens) (UniProt Q5JTV8); test: compound microarray binding of lysate hLAP1 – cell lysate, small-molecule microarray, COS7 lysate, 635/667 nm fluorescence, primary screen (AID 1116); conditions: 635 nm fluorescence, higher = more signal
Sequence of Torsin-1A-interacting protein 1 (Homo sapiens) (Q5JTV8 whole entry, looked up): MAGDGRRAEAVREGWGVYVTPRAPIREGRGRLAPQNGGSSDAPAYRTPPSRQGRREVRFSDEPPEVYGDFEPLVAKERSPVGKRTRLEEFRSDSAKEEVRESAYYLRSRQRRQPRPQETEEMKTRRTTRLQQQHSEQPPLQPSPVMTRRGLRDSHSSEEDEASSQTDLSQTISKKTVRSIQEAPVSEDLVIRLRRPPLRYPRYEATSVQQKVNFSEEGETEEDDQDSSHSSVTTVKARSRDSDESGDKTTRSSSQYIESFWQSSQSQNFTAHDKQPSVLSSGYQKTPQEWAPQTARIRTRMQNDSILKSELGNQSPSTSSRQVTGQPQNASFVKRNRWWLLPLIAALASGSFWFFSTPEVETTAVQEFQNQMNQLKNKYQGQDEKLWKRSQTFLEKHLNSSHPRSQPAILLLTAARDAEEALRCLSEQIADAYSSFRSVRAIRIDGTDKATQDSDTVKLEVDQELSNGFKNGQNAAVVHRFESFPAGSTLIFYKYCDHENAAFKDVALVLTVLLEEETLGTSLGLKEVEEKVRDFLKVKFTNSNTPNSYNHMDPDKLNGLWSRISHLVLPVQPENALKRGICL

[20] = target: Alpha-bungarotoxin (Bungarus multicinctus) (UniProt P60615); test: compounds binding labelled alpha-BTX control protein – biochemical, small-molecule microarray, Alexa647 label, 635/667 nm fluorescence, artefact control for SMM control protein annotation, profiling panel (AID 1117); conditions: alpha-BTX-A647 binding fluorescence, higher = more signal
Sequence of Alpha-bungarotoxin (Bungarus multicinctus) (P60615 whole entry, looked up): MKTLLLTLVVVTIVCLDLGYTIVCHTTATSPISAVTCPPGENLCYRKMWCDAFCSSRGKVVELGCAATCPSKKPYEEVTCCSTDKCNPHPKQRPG

SMILES	composite z-score [1]	composite z-score [2]	composite z-score [3]	z-score [4]	composite z-score [5]	composite z-score [6]	composite z-score [7]	composite z-score [8]	composite z-score [9]	composite z-score [10]	composite z-score [11]	z-score [12]	composite z-score [13]	composite z-score [14]	composite z-score [15]	composite z-score [16]	composite z-score [17]	composite z-score [18]	composite z-score [19]	composite z-score [20]
COc1ccc(O[C@H]2C=C[C@@H](c3ccccc3)O[C@@H]2CON=C(C)C)cc1	1.04	0.267	0.755	1.07 (inactive)	-0.665	-1.12	-0.0601	-0.0815	-0.292	1.42	-0.336	-0.75	0.317	0.0047	0.495	0.0761	0.318	0.118	0.314	0.724
CO[C@H]1COC(=O)CC=C[C@@H](C)[C@H](OC)COC(=O)[C@@H]2CCCN2C(=O)CC=C[C@@H]1C	0.686	-0.382	-1.14	0.308 (inactive)	0.892	0.78	1.13	1.49	1.16	1.13	-0.298	0.443	1.32	-1.02	-1.82	-0.0819	-0.138	-0.748	0.159	-0.41
CC(CCN1CCCc2nc(C)c(C)cc21)=NO[C@@H](C)c1cc(-c2c(C)cc(C)cc2C)no1	0.739	0.0311	-0.648	-0.408 (inactive)	0.322	0.525	-0.0398	0.293	0.41	0.881	0.788	-0.414	0.231	0.446	-0.17	-0.101	0.0952	0.173	0.601	0.494
CO[C@@H]1C=CCC(=O)N2CCC[C@H]2C(=O)OC[C@@H](C)C(=O)OC[C@H]1C	1.1	-0.21	-0.822	-0.497 (inactive)	0.441	0.484	0.521	1.44	1.43	0.163	-0.291	0.189	0.837	-0.759	-1.02	-0.0896	-0.0362	-0.246	-0.0837	-0.276
COc1ccc(O[C@H]2C=C[C@@H](c3ccccc3)O[C@@H]2COC(=O)CCC(C)=NO[C@@H]2O[C@H](COC(C)=O)[C@@H](OC(C)=O)[C@H](OC(C)=O)[C@H]2OC(C)=O)cc1	0.538	-0.397	-0.374	-0.315 (inactive)	0.799	1.01	0.609	1.12	0.275	-0.116	1.29	-1.88	0.511	-0.126	-0.643	-0.0944	-0.206	-0.53	0.38	0.731
CCN1C(=O)[C@H]2[C@H]3[C@H](O)[C@H](O)CC(=O)[C@@H]3CC[C@H]2C1=O	0.677	-0.22	-0.478	-0.0387 (inactive)	0.492	0.692	0.555	0.688	0.396	-0.167	0.869	0.105	0.685	0.0536	-0.493	-0.192	-0.138	-0.237	0.467	0.488
